From PubChem BioAssay (NCATS)
Results filed as inconclusive are left out. The source made the active and inactive calls. Unless noted, calls follow the shape of the dose curve; as a rule, active = well fitted curve in the direction sought with a large enough effect; inconclusive = small, poorly fitted or top-dose-only effect, or another doubt; inactive = no such curve, though single readings can be large; an effect the other way counts as inactive or inconclusive.

How the values were obtained:
[1] = Cell Viability - BJ (AID 421; calls by dose curve;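 also: potency is read from the fitted curve at half-maximal effect; cells exposed to compound for 40 hours at 37 °C before readout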); settings: BJ fibroblast viability, qHTS
Outline: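 Cytotoxicity as drop in intracellular ATP (CellTiter-Glo, 20 min RT) after 40 hr compound exposure of BJ fibroblasts at 37 °C. Titrations scaled between DMSO and 100 uM tamoxifen, Hill-fitted for AC50.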

[2] = Cell Viability - Jurkat (AID 426;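 active = dose-dependent loss of cell ATP signal giving a full or clear fitted curve, ranked by lower potency value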; also: potency is read from the fitted curve at half-maximal effect); settings: qHTS
Outline: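 Jurkat (Clone E6-1) cells, 5000/well in complete medium, exposed to compounds for 40 hr at 37C; intracellular ATP measured by CellTiter-Glo luminescence after 20 min at room temperature. AC50 from Hill fits.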

[3] = Cell Viability - Hek293 (AID 427;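 active = compounds whose dose-response curve shows a full or clear partial loss of cell viability, called from curve shape rather than a numeric limit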;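 also: potency is read from the fitted curve at half-maximal effect; cells exposed to compound for 40 hours at 37 °C before reading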); settings: qHTS
Outline: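 Luminescent ATP content (CellTiter-Glo, 20 min at room temperature) was measured after a 40 hr, 37 °C compound exposure of HEK293 cells. AC50 values came from Hill-equation fits of qHTS concentration-response data normalized to DMSO and 100 uM tamoxifen.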

[4] = Cell Viability - HepG2 (AID 433; calls by dose curve;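 also: potency is read from the fitted curve at half-maximal effect; potency for ATP loss meaning cytotoxicity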); settings: qHTS
Outline: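 Cytotoxicity is scored as loss of intracellular ATP in HepG2 cells exposed to compounds for 40 h. Concentration-response curves, normalized to DMSO and 100 uM tamoxifen, give AC50 values.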

[5] = Cell Viability - MRC5 (AID 434; calls by dose curve;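 also: potency is read from the fitted curve at half-maximal effect; potency reflects cytotoxicity seen as loss of intracellular ATP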); settings: MRC5 lung fibroblast viability, qHTS
Outline: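 MRC5 normal human lung fibroblasts (1500/well) were treated with compounds for 40 hr at 37 °C in complete medium, and viable cells were measured as intracellular ATP by CellTiter-Glo luminescence. AC50 came from Hill fits, normalized to DMSO and 100 uM tamoxifen.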

[6] = Cell Viability - SK-N-SH (AID 435; calls by dose curve;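 also: potency is read from the fitted curve at half-maximal effect; compound exposure lasted 40 h at 37 °C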); settings: SK-N-SH neuroblastoma cell viability qHTS
Outline: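 Cells seeded at 1500 per well and incubated 5 hr at 37 °C. Compound added, then 40 hr at 37 °C. CellTiter-Glo added, 20 min at room temperature, luminescence read.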

[7] = target: Mitogen-activated protein kinase 10 (Mus musculus) (UniProt Q61831); assay: JNK3 AlphaScreen Assay (AID 530; active = well fitted curve in either direction with a large enough effect, not every such curve was filed as active;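 also: kinase came from lysate of stimulated human HepG2 cells; signal reports phosphorylation of biotinylated GST-cJun 1-79 at Ser73 with 10 µM ATP; % is scaled to controls: 0 for no effect and ±100 for the full control effect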); settings: JNK3 lysate, c-Jun phosphorylation; series mostly up to 57.1 µM
Outline: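 Inhibitors reduce antibody binding to phosphorylated biotin-cJun, lowering AlphaScreen luminescence. Lysates from HepG2 cells pre-activated by IL-1beta plus TNF-alpha supplied JNK3; compounds were titrated.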

[8] = Cell Viability - N2a (AID 540); settings: N2a mouse neuroblastoma cell viability; at 92.2 µM (top of the series);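 also: plate controls were DMSO alone for no effect and tamoxifen control for full effect; nearly all actives have a fitted effect of over 45% in size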
Outline: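 Mouse neuroblastoma N2a cells, 1500/well, exposed to compounds 40 h at 37 °C in complete medium. Viability measured as cellular ATP by CellTiter-Glo luminescence; AC50 from Hill fits of concentration-response.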

[9] = Cell Viability - NIH 3T3 (AID 541); settings: NIH 3T3 cell viability, qHTS; activity change, negative = cytotoxicity: at 92.2 µM (top of the series);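 also: plate controls were DMSO alone for no effect and tamoxifen positive control for full effect; nearly all actives have a fitted effect of over 25% in size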
Outline: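 Mouse NIH 3T3 fibroblasts, 1000 cells/well, rested 5 hr at 37 °C, then exposed to compound for 40 hr at 37 °C in complete medium. Viability read as intracellular ATP by CellTiter-Glo luminescence; AC50 from Hill-equation fits of concentration-response data.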

[10] = Cell Viability - HUV-EC-C (AID 542); settings: HUV-EC-C endothelial cell viability, qHTS; series mostly up to 92.2 µM; also: % is scaled to controls: 0 for no effect and ±100 for the full control effect; nearly all actives have a fitted effect of over 35% in size
Outline: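 HUV-EC-C human vascular endothelial cells, 1000/well, exposed to compound for 40 hr at 37 °C in complete medium. Intracellular ATP was read by CellTiter-Glo luminescence. AC50 came from Hill-equation fits of concentration-response data.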

[11] = Cell Viability - H-4-II-E (AID 543); settings: H-4-II-E rat hepatoma viability; series mostly up to 92.2 µM; also: % is scaled to controls: 0 for no effect and ±100 for the full control effect; nearly all actives have a fitted effect of over 35% in size
Outline: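 Rat hepatoma H-4-II-E cells, 1500 per well, treated 40 h at 37 °C in complete medium. Cellular ATP read by CellTiter-Glo luminescence; AC50 from Hill fits of concentration-response.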

[12] = Cell Viability - SH-SY5Y (AID 544); settings: SH-SY5Y neuroblastoma cell viability; viability change, negative = cytotoxic: at 92.2 µM (top of the series); also: nearly all actives have a fitted effect of over 55% in size
Outline: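 SH-SY5Y human neuroblastoma cells (1500/well) incubated 5 h, then compound-treated 40 h at 37 °C in complete medium. Viability read as intracellular ATP by CellTiter-Glo luminescence after 20 min; AC50 from Hill-equation fits of qHTS concentration-response.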

[13] = Cell Viability - Renal Proximal Tubule (AID 545); settings: renal proximal tubule cells viability; at 91.7 µM (top of the series), primary cells of rat origin unless noted; also: nearly all actives have a fitted effect of over 40% in size
Outline: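 Cytotoxicity is scored as a concentration-dependent drop in cellular ATP in primary rat renal proximal tubule cells exposed for 40 hr. AC50 derives from Hill modelling.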

[14] = Cell Viability - Mesenchymal (AID 546); settings: mesenchymal cells viability, qHTS; series mostly up to 91.7 µM;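 also: cells exposed to compound for 40 hours before reading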
Outline: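 Normal human renal glomerulus-derived kidney mesenchymal cells, 1000 per well in complete medium, were treated with compounds for 40 hr at 37 °C. Viability was read as intracellular ATP by CellTiter-Glo luminescence; AC50 values came from Hill-equation fits of qHTS concentration-response data.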

[15] = Cellular Toxicity (caspase-3) HepG2 (AID 654); settings: HepG2 caspase-3 activation, luminescence, 0% = DMSO only, 100% = tamoxifen; series mostly up to 92.2 µM;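 also: cells exposed to compound for 16 hours before reading; 0% = DMSO alone and 100% = caspase signal from 100 µM tamoxifen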
Outline: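 HepG2 cells (1500/well) were treated 16 h at 37 °C in complete medium, then caspase 3/7 activity was read by Caspase-Glo luminescence. Data were normalized to DMSO and 100 uM tamoxifen; AC50 came from Hill-equation fits of qHTS concentration-response.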

[16] = Cellular Toxicity (caspase-3) Jurkat (AID 655); settings: Jurkat caspase-3 activation, luminescence, DMSO = 0%, tamoxifen = 100%; at 92.2 µM (top of the series);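 also: cells exposed to compound for 16 h at 37 °C before reading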
Outline: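 Caspase 3/7 activation is scored as increased luminescence in Jurkat cells cultured with compound for 16 hours in complete medium. AC50 values come from Hill fits of qHTS concentration-response data normalized to DMSO and 100 uM tamoxifen controls.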

[17] = Cellular Toxicity (caspase-3) HUV-EC-C (AID 656); settings: HUV-EC-C cells, caspase-3 activation (apoptosis), vehicle = 0, 100 µM tamoxifen = 100%; series mostly up to 92.2 µM
Outline: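 Read-out: luminescence proportional to caspase 3/7 activity, measured 20 min after adding Caspase-Glo 3/7 reagent. Cells (HUV-EC-C) had received compound for 16 hr at 37°C. Increases relative to DMSO and 100 uM tamoxifen gave concentration-response AC50 values.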

[18] = Cellular Toxicity (caspase-3) SHSY5Y (AID 657); settings: SH-SY5Y caspase-3 activation, DMSO zero, 10 µM staurosporine = 100%; series mostly up to 91.7 µM
Outline: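 Cells plated and incubated 5 h at 37 °C, dosed over a concentration range, incubated 16 h, then given Caspase-Glo 3/7 reagent for 1 h at room temperature before luminescence reading. Staurosporine (10 uM) defined full stimulation.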

[19] = Cellular Toxicity (caspase-3) BJ (AID 658); settings: BJ fibroblasts, luminescence, normalized: DMSO 0%, staurosporine 100%; series mostly up to 91.7 µM
Outline: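 Luminescent aminoluciferin-substrate cleavage reports caspase 3/7 activity in normal human BJ fibroblasts after 16 hr compound exposure at 37 °C. Normalized to DMSO (basal) and 10 uM staurosporine (100%); AC50 from Hill fit of concentration-response.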

[20] = Cellular Toxicity (caspase-3) MRC-5 (AID 659); settings: MRC-5 cells, luminescence, normalized: DMSO 0%, 10 µM staurosporine 100%; series mostly up to 91.7 µM
Outline: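 Luminescence from caspase-cleaved aminoluciferin substrate (Caspase-Glo 3/7, 1 hr RT) reports caspase 3/7 activity in MRC-5 lung fibroblasts after 16 hr compound exposure. Normalized to DMSO basal and 10 uM staurosporine as 100%; AC50 from Hill fits.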

[21] = Cellular Toxicity (caspase-3) Mesangial (AID 660); settings: mesangial cells, normalized: DMSO 0%, 100 µM tamoxifen 100%; series mostly up to 91.7 µM;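 also: cells exposed to compound for 16 h before the caspase read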
Outline: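 Human renal glomerular mesangial cells, 1000/well, 5 h at 37 C before 16 h compound treatment. Caspase-Glo 3/7 luminescence after 20 min; normalized to DMSO and 100 uM tamoxifen, AC50 from Hill fit.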

[22] = Cellular Toxicity (caspase-3) SK-N-SH (AID 661); settings: SK-N-SH caspase-3 activation, qHTS, DMSO as zero, staurosporine as full; series mostly up to 91.7 µM
Outline: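 Human SK-N-SH neuroblastoma cells, 1500/well, were exposed to compounds for 16 hours at 37 °C. Caspase-Glo 3/7 luminescence was normalized to DMSO (basal) and 10 uM staurosporine (100%), and AC50 came from a Hill fit.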

[23] = Cellular Toxicity (caspase-3) H-4-II-E (AID 663); settings: H-4-II-E rat hepatoma, scaled: DMSO 0%, 100 µM tamoxifen 100%; series mostly up to 92.2 µM;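 also: cells exposed to compound for 16 hr before readout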
Outline: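 Luminescence from caspase-cleaved aminoluciferin substrate, read 20 min after reagent addition, reports caspase 3/7 activation in rat H-4-II-E cells after 16 hr compound exposure. Normalized to DMSO (basal) and 100 uM tamoxifen (100%); AC50 from Hill fits.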

[24] = Cellular Toxicity (caspase-3) Hek293 (AID 664); settings: HEK293 caspase-3 activation, DMSO = 0%, 100 µM tamoxifen = 100%; series mostly up to 92.2 µM;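 also: cells exposed to compound for 16 h at 37 °C before readout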
Outline: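 HEK293 cells in complete medium treated 16 h at 37 °C, then Caspase-Glo 3/7 luminescence read after 20 min at room temperature. Normalized to DMSO and 100 uM tamoxifen; AC50 from Hill fit of concentration-response.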

CC(Cl)Cl
inactive: Potency [1] > 92 µM | Potency [2] > 92 µM | Potency [3] > 92 µM | Potency [4] > 92 µM | Potency [5] > 92 µM | Potency [6] > 92 µM | outcome [7] | activity change, negative = cytotoxicity [8] -11.1% | activity change, negative = cytotoxicity [9] -15.4% | Potency [10] | Potency [11] | Potency [12] | activity change, negative = cytotoxicity [13] -11.4% | outcome [14] | outcome [15] | caspase-3 activation [16] 1.86% | outcome [17] | outcome [18] | outcome [19] | outcome [20] | outcome [21] | outcome [22] | outcome [23] | outcome [24]
